High-throughput results deposited in PubChem by National Center for Advancing Translational Sciences (NCATS).
Marburg entry inh – Marburg virus entry inhibition; actives 1.8% (n = 300,000); Potency, µM (doses to about 37.8 µM), for the others: at the top dose activity change, negative = inhibition, actives largely listed as inhibitors; Marburg virus pseudotyped entry inhibition, cell reporter; calls by dose curve; tested in HEK293 cells; note: potency is the fitted concentration of half-maximal effect; % is set by controls: 0 for no effect and ±100 for the full control effect
LASV entry inh – blocks Lassa virus binding to or entry into cells. Lassa virus pseudotype entry inhibition, cell reporter. AID 540256. Potency, µM (series often up to 37.9 µM), for the others: top-dose activity change, negative = inhibition, hits mostly inhibitors. actives 1.2% (n = 300,000); calls by dose curve; tested in HEK293 cells; note: potency is the fitted concentration of half-maximal effect; % is set by controls: 0 for no effect and ±100 for the full control effect; nearly all actives have a fitted effect of over 50% in size
HCV inh – inhibitors of hepatitis C virus infection | Huh7.5.1 HCVcc-Cre infection, luciferase reporter, 44 h | Potency, µM (top dose mostly 41.8 µM), without a hit: top-dose activity change, negative = inhibition, most hits filed as inhibitors | actives 3.4% (n = 340,000) | AID 651820; active = well fitted inhibition curve with a large enough effect; inconclusive = small, poorly fitted or top-dose-only effect, or another doubt; inactive = no such curve, though single readings can be large or run the other way; note: potency is the fitted concentration of half-maximal effect; % is set by controls: 0 for no effect and ±100 for the full control effect
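A cell-based infection assay in which seeded cells (1,000 per well) receive test compound after 4 h, are inoculated with HCVcc-Cre at approximately 0.5 moi, and are incubated 44 h before luminescence detection.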
SARS PLP yeast – blocks SARS-CoV papain-like protease in a yeast assay; S. cerevisiae expressing SARS-CoV PLpro, growth rescue; Potency, µM (titrated, usually from 32.9 µM), for inactives: at the top dose activity, positive = growth rescue, most hits filed as activators; actives 0.19% (n = 330,000); AID 485353; calls by dose curve; note: potency is the fitted concentration of half-maximal effect; 0% is about no effect; nearly all actives have a fitted effect of over 55% in size
FMDV antiviral – antivirals against foot and mouth disease virus; FMDV antiviral cell-based qHTS; Potency, µM (top dose mostly 57.9 µM), for inactives: at the highest dose activity change, negative = inhibition, actives largely listed as inhibitors; actives 1.2% (n = 410,000); calls by dose curve; tested in HEK293T cells; note: read-out not given here; potency is the fitted concentration of half-maximal effect; % is set by controls: 0 for no effect and ±100 for the full control effect; nearly all actives have a fitted effect of over 45% in size
HCMV inh – inhibitors of human cytomegalovirus | HFF cells, HCMV-luciferase reporter, 72 h; active compounds read low | activity change, negative = inhibition, % at 57.5 µM | actives 4.5% (n = 410,000) | AID 1259415; in the data active = activity change below about -60%; inconclusive = no clear call, values can overlap the other calls; inactive = above about -39%; note: % is set by controls: 0 for no effect and ±100 for the full control effect
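Luciferase read-out from HCMV-luciferase-infected HFFs (MOI 1 PFU/cell) 72 h post infection at 37C; compounds added after 16 h cell attachment; activity normalized between buffer-only basal and Salinomycin (10uM) inhibitor controls.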
Starred values were filed as active, the others as inactive; ? = inconclusive; / = no result given; [ ] = dose if it differs, or a comment. A selection: hits, their analogues and other compounds. The true share with any hit is near 8%.

SMILES	Marburg entry inh	LASV entry inh	HCV inh	SARS PLP yeast	FMDV antiviral	HCMV inh
Cc1cnn(-c2nc(-c3ccccc3)cc(-c3ccccc3)n2)c1	?	-23%[46.1 µM]	7.9µM*	-1%	6%	?
O=c1cc(/C=C/c2cccs2)[nH]c2ccccc12	4.1µM*	6.5µM*	?	-3%	?	-85*
CCOC(=O)c1sc(NC(C)=O)cc1C	/	/	-11%	-15%	1%	5
Cc1ccc(NC(=O)CSc2nc3ccccc3c3nc(CCc4c(C)n[nH]c4C)nn23)cc1F	?	-27%	-2%	5%	-18%	?
CCN(CC)c1ccc(-n2c(C)c(C(C)=O)c(C(C)=O)c2C)cc1	?	?	-20%	-6%	?	-63*
COC1C(C)OC(OC2CC(C)(O)Cc3cc4c(c(O)c32)C(=O)c2c(O)cc3c(c2C4=O)OC2OC3(C)C(O)C(N(C)C)C2O)C(OC)C1(C)OC (stereo unspecified)	?	?	4µM*	/	-9%	-98*
CCC[C@H]1[C@@H](N(C)C)CC[C@@]23CCCN2C(=O)CCC[C@@H]13	/	/	/	/	/	30
COc1ccc(NC(=O)N[C@H]2CC[C@@]34CCCN3C(=O)CCC[C@H]4C2Cc2ccccc2)cc1 (stereo partly specified)	/	/	/	/	/	5
CCOP(=O)(c1ccc(N(C)C)cc1)C(O)c1ccccc1F (stereo unspecified)	0%[46.1 µM]	-22%[46.1 µM]	-13%	2%	-14%	-15
NC(=O)c1ccsc1NC(=O)COC(=O)Cc1cccc2ccccc12	7.1µM*	-28%	?	-37%	32µM*	-26
Cc1cc2cc3c(cc2nc1SCC(=O)O)OCCO3	14%	2%	13%	-42%	13%	-35
O=C(NCCc1nnc2n1CCN(Cc1ccc(F)cc1)CC2)c1ccc(F)cc1	/	/	/	/	-10%	/
Cc1cc(N2CCOCC2)c2c(N)c(Br)cc(C)c2n1	-30%[46.1 µM]	3%	?	-1%	?	-82*
CCOc1ccc(-c2nc(CSCC(=O)NCc3ccc(C)cc3)c(C)o2)cc1	/	3%[46.1 µM]	/	/	-5%	-69*
COc1ccc2cc(CN(C(=O)Nc3ccccc3OC)C3CCCC3)c(=O)[nH]c2c1	8.9µM*	?	?	2%	-20%	0
C=C1C(=O)CC2=C1[C@](Cc1ccc(F)cc1)(C(=O)OC)N(C(=O)c1ccccc1)C2	/	/	/	/	?	-9
CN1CCN(Cc2ccc(OCc3ccccc3)cc2)CC1	?	?	5.6µM*	0%	29%	-10
Cc1ccnc(Sc2ccc([N+](=O)[O-])cn2)n1	/	/	21%	0%	31%	-96*
Cc1c(C(=O)NCc2ccc3c(c2)OCCO3)sc(=O)n1Cc1ccccc1C(F)(F)F	/	/	/	/	-12%	-29
O=C(Cc1ccccc1)Nc1nonc1NC(=O)c1ccccc1	13µM*	?	-2%	1%	17%	-11
CCCCOc1ccc(S(=O)(=O)NCc2csc(C)n2)cc1	-27%	-4%	?	0%	/	-67*
COc1ccc(OCC(=O)Nc2ccc(-c3nc4cc(C)cc(C)c4o3)cc2)cc1	/	23%[46.1 µM]	/	/	39%	46
CCN(CC)c1ccc(/C=N/N=C(c2ccccc2)c2ccccc2)c(O)c1	?	10µM*	?	9%	-18%	3
CC(C)C(NC(=O)CN(c1ccc2c(c1)OCCO2)S(=O)(=O)c1ccccc1)C(C)C	?	20%[46.1 µM]	18%	/	-3%	-61*
O=C(c1ccc(F)cc1F)N1CCN(c2ncccn2)CC1	2%	0%	18%	5%	-15%	2
SMILES	Marburg entry inh	LASV entry inh	HCV inh	SARS PLP yeast	FMDV antiviral	HCMV inh
Cc1ccsc1/C=N/NC(=O)c1ccc2c(c1)OCCO2	3.2µM*	?	-16%	-1%	-15%	37
CN(C)c1ccc(/C=N/NC(=O)c2sccc2-n2cccc2)cc1	19%[46.1 µM]	20%	13%	-11%	63%	23
Cc1ccc(S(=O)(=O)C[C@@H]2OC[C@H](Cc3ccccc3)N2S(=O)(=O)c2ccc(C)cc2)cc1	/	/	/	/	17%	-61*
Cc1ccc2c(c1)c(=O)c1ccccc1n2CCCC(=O)Nc1ccc(F)cc1F	/	3%[46.1 µM]	/	/	-10%	4
c1ccc(COc2ccccc2CNC23CC4CC(CC(C4)C2)C3)cc1	?	?	?	-1%	-12%	-97*
CCOc1ccc(C(=O)CSc2nc3cc(C(=O)NC4CCCC4)ccc3c(=O)n2CC2CCCO2)cc1 (stereo unspecified)	/	-1%[46.1 µM]	/	/	-6%	6
COc1ccc2[nH]c3c4c(ccc3c2c1)C(=O)C=CC4=O	/	/	?	-5%	14µM*	81
O=C(NCc1cccnc1)c1ccc([N+](=O)[O-])o1	/	/	?	0%	-1%	-85*
CC(C)NC(=O)COC(=O)CNC(=O)c1cc(Cl)cc([N+](=O)[O-])c1	14%	1%	3%	2%	-21%	-10
CCOC(=O)N1CCC(NCCNC(=O)c2ccccc2Cl)CC1	3%	-14%	-25%	-5%	5%	11
CCCCN(CCCC)S(=O)(=O)c1ccc(NC(=O)c2c(-c3ccccc3)noc2C)cc1	?	-22%[46.1 µM]	/	/	-1%	26
COc1ccc(Cn2c(-c3ccc(C)cc3)c[n+]3ccccc23)cc1	?	6.3µM*	?	-18%	?	-97*
CN1c2ccccc2[C@@]2(O)C(=O)[C@@]1(C)[C@@H]1CCC=C[C@H]12	10%[14.2 µM]	?	/	/	/	/
Cc1cc(N2CCN(c3ncccn3)CC2)nc2c(C)cccc12	?	-10%	?	-1%	?	/
COc1ccc(C(=O)Cn2c(C(=O)/C=C/c3ccccc3)nc3ccccc32)cc1	?	?	?	0%	8.9µM*	11
COc1ccc(C(=O)N2CCCC(c3ccccc3)C2)cc1 (stereo unspecified)	?	4.5µM*	-16%	7%	-1%	-35
COc1ccc(CN2CCN(C(C)C(=O)NC(C)c3ccc(F)cc3)CC2)cc1F (stereo unspecified)	?	-10%[46.1 µM]	-28%	/	-14%	?
O=C(O)[C@@H]1CSCN1S(=O)(=O)c1cccc2nsnc12	-1%	/	/	/	/	/
Cc1ccc(C)c(-n2c(-c3ccc(Br)cc3)csc2=NC(=O)c2ccccc2F)c1	1.3µM*	?	3.2µM*	-3%	-22%	-27
